Bioassay records from PubChem.
JMJD2A Tudor = inhibitors of human JMJD2A Tudor domain; AID 504339; O75164; AlphaScreen JMJD2A-Tudor / H3K4me3 peptide binding; 4.4% of 390,000 active; Potency, µM (top dose mostly 114 µM), inactives show at the top dose activity change, negative = inhibition, usual class: inhibitors; note: % is set by controls: 0 for no effect and ±100 for the full control effect; nearly all actives have a fitted effect of over 50% in size
BAZ2B block = blocks human BAZ2B; AlphaScreen BAZ2B-H3K14Ac peptide displacement; Potency, µM (highest dose often 114 µM), inactives show at the top dose activity change, negative = inhibition, usual class: inhibitors; 4.4% of 360,000 active; note: % is set by controls: 0 for no effect and ±100 for the full control effect; nearly all actives have a fitted effect of over 60% in size
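AlphaScreen displacement of biotin-H3(5-23)K14Ac peptide (50 nM final) from BAZ2B (50 nM final) in PBS pH 7.4, 0.01% Tween-20; complex preformed 30 min RT, then compounds (top 110 uM) 30 min RT, beads 20 min dark.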
Sfp PPTase inh = inhibitors of Bacillus subtilis Sfp phosphopantetheinyl transferase; AID 1490; 3.5% of 310,000 active; Biochemical Sfp PPTase activity, qHTS; Potency, µM, without a hit: largest response in the series, negative = inhibition, usual class: inhibitors;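 note: the enzyme is Sfp with the accession as filed and its product quenches rhodamine fluorescence; 0% = enzyme reaction without inhibitor and -100% = no enzyme wells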
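Buffer: 50 mM Hepes-Na pH 7.6, 10 mM MgCl2, 0.01% Nonidet P-40, 0.01% BSA. Enzyme 15 nM, pre-exposed to compound 15 min; substrates then added and fluorescence change tracked over 30 min.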
HP1b chromo inh = inhibitors of HP1-beta chromodomain binding to methylated histone tails | P83916 | AlphaScreen HP1-beta / biotin-H3K9me3 peptide binding | Potency, µM (doses to about 114 µM), inactives show at the highest dose activity change, negative = inhibition, usual class: inhibitors | 0.56% of 390,000 active | AID 540317; note: nearly all actives have a fitted effect of over 70% in size
Target sequence (P83916 whole entry, looked up): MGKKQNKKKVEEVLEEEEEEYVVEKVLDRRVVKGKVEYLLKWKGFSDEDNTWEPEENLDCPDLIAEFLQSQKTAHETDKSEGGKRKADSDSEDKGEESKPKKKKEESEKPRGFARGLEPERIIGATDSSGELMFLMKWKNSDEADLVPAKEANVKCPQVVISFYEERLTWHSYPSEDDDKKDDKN
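AlphaScreen: HP1-beta (50 nM) preformed 30 min with biotin-H3(1-18)K9me3 peptide (50 nM) in PBS pH 7.4, 0.01% Tween-20. Compound added for 30 min at RT, then streptavidin donor/nickel chelate acceptor beads (10 ug/mL) for 30 min.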
G9a block = G9a (human) methyltransferase inhibition; Q96KQ7; G9a H3K9 monomethylation, AlphaScreen, 2 h; Potency, µM (top dose mostly 102 µM), for inactives: at the top dose activity, negative = inhibition, usual class: inhibitors; 8.8% of 350,000 active; note: % is set by controls: 0 for no effect and ±100 for the full control effect; nearly all actives have a fitted effect of over 75% in size
Target sequence (Q96KQ7 913-1193 limits assumed): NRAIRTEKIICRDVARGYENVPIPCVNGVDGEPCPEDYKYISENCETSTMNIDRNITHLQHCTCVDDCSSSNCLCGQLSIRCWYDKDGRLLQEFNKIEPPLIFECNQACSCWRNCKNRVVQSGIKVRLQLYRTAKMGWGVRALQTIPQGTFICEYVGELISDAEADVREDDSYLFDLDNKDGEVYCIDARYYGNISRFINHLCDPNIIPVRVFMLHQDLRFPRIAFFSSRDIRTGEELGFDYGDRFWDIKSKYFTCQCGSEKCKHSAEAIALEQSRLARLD
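Using a bead-based AlphaScreen, monomethylated H3K9 product from 2 h room-temperature reactions (G9a 20 nM, peptide 500 nM, SAM 20 uM) was detected with 0.5 ug/mL rabbit anti-H3K9me1 antibody.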
Numbers without * were called inactive; ! = not active in a repeat; [ ] = dose if it differs, or a comment. Sampled rows, rich in hits. Any-hit rate of the full collection: about 12%. Calls come from the whole dose curve; as a rule, active = well fitted curve in the direction sought with a large enough effect; inconclusive = small, poorly fitted or top-dose-only effect, or another doubt; inactive = no such curve, though single readings can be large; an effect the other way counts as inactive or inconclusive. Potency is the fitted concentration of half-maximal effect.

Results for Cc1ccccc1NC(=O)CCN1CCCCCC1 ?
JMJD2A Tudor: -5%[57.1 µM]; HP1b chromo inh: 47%

How did COc1cc(C)c(NC(=O)C(=S)NCCc2ccccc2)cc1C do in these assays?
JMJD2A Tudor: -31%; BAZ2B block: -35%; Sfp PPTase inh: 16µM*; HP1b chromo inh: inconclusive; G9a block: inconclusive

How did Cc1cccc(CC2CC(=O)N(c3ccc([N+](=O)[O-])cc3)C2=O)c1 (centres undefined) do in these assays?
JMJD2A Tudor: -15%; BAZ2B block: -25%; Sfp PPTase inh: 9%; HP1b chromo inh: 23%; G9a block: -5%

How did COc1cccc(-c2csc(NC3OC(=O)c4c3ccc(OC)c4OC)n2)c1 (centres undefined) do in these assays?
JMJD2A Tudor: -20%; BAZ2B block: 79µM*; Sfp PPTase inh: -10%; HP1b chromo inh: 3%

What do the screens show for `Cc1cccc(N2CCN(c3ccc(NC(=O)/C=C(/C(=O)O)c4ccccc4)cc3)CC2)c1`?
JMJD2A Tudor: inconclusive; BAZ2B block: inconclusive; Sfp PPTase inh: inconclusive; HP1b chromo inh: inconclusive; G9a block: 8.9µM*

Results for O=C(O)CCN1C(=O)/C(=C\c2ccncc2)SC1=S ?
JMJD2A Tudor: -1%; BAZ2B block: -23%; Sfp PPTase inh: inconclusive; HP1b chromo inh: 33%; G9a block: 56µM*

What do the screens show for `COc1ccc(N2C(=O)C(Cl)=C(Nc3c(C)n(C)n(-c4ccccc4)c3=O)C2=O)cc1`?
JMJD2A Tudor: inconclusive; BAZ2B block: inconclusive; Sfp PPTase inh: 45µM*; HP1b chromo inh: 17%; G9a block: 8.9µM*

How did C/C(=N\Nc1nc(-c2ccc(C)cc2C)cs1)c1cc2ccccc2oc1=O do in these assays?
JMJD2A Tudor: -26%; BAZ2B block: 5%; Sfp PPTase inh: 40µM*; HP1b chromo inh: 22%; G9a block: inconclusive

What do the screens show for `CC(=O)Nc1ccc(NC(=O)CSc2nnc(NC(=O)C3CC(=O)N(c4ccccc4)C3)s2)cc1` (centres undefined)?
JMJD2A Tudor: -12%; BAZ2B block: -17%; Sfp PPTase inh: 8%; HP1b chromo inh: 52%; G9a block: 40µM*

Results for CCn1c(CNc2ccc(C(=O)O)cc2)nc2ccccc21 ?
JMJD2A Tudor: -5%; BAZ2B block: -7%; Sfp PPTase inh: -24%; HP1b chromo inh: 13%; G9a block: 1%[59 µM]

Results for S=C(NC1CCCCCC1)NC1CCCC1 ?
JMJD2A Tudor: -11%; BAZ2B block: -6%; Sfp PPTase inh: 13%; HP1b chromo inh: 0%; G9a block: -2%

Results for CCN(CC(=O)Nc1ccc(OC)cc1)C(=O)c1ccc([N+](=O)[O-])cc1 ?
JMJD2A Tudor: 10µM*; BAZ2B block: 5%; Sfp PPTase inh: -22%; HP1b chromo inh: 12%; G9a block: 1%

How did CC(=O)N(C)c1ccc(N=Cc2c(O)ccc3ccccc23)cc1 do in these assays?
JMJD2A Tudor: inconclusive; BAZ2B block: -29%; Sfp PPTase inh: 1%; HP1b chromo inh: 17%; G9a block: 4µM*

Results for CC(C)NC(=O)CCSc1nc(-c2ccc3c(c2)OCO3)cc(C(F)(F)F)n1 ?
JMJD2A Tudor: 6%; BAZ2B block: -1%; HP1b chromo inh: 32%; G9a block: 11%[59 µM]

How did COc1ccc(-c2nc(CSCC(=O)NC3CC3)c(C)o2)cc1OC do in these assays?
JMJD2A Tudor: -23%; BAZ2B block: -2%; Sfp PPTase inh: 9%; HP1b chromo inh: 22%; G9a block: -5%

Results for CCOC(=O)CSc1cc(C)nc(NC(C)=O)n1 ?
JMJD2A Tudor: -6%; BAZ2B block: 3%; Sfp PPTase inh: 4%; HP1b chromo inh: 30%; G9a block: 1%[59 µM]

What do the screens show for `Cn1c(=O)[nH]c(=O)c2c1nc(Br)n2C/C=N/NC(=O)c1ccccc1`?
JMJD2A Tudor: 2%; BAZ2B block: 0%; Sfp PPTase inh: 4%; HP1b chromo inh: 27%; G9a block: 0%

What do the screens show for `Cc1nn(CC(=O)NCCCc2ccccc2)c(=O)c2cccn12`?
JMJD2A Tudor: 11%; BAZ2B block: -3%; Sfp PPTase inh: 20%; HP1b chromo inh: 39%; G9a block: 13%[59 µM]

How did COc1ccc(N(C(C)C(=O)NCc2ccco2)S(C)(=O)=O)cc1 (centres undefined) do in these assays?
JMJD2A Tudor: -15%; BAZ2B block: -30%; Sfp PPTase inh: -18%; HP1b chromo inh: 36%; G9a block: 50µM*

Results for O=C(CCS(=O)(=O)c1cccc2nsnc12)Nc1ccc(F)cc1 ?
JMJD2A Tudor: -21%; BAZ2B block: -1%; HP1b chromo inh: 3%; G9a block: 10µM*

How did CCN(c1ccc(NC(=O)COC(=O)c2cccs2)cc1)C(C)C do in these assays?
JMJD2A Tudor: 45µM*; BAZ2B block: inconclusive; Sfp PPTase inh: -6%; HP1b chromo inh: inconclusive; G9a block: 11µM*

What do the screens show for `CCN(CC)CCN(C(=O)c1cccc(N2C(=O)CCC2=O)c1)c1nc2cc3c(cc2s1)OCO3`?
JMJD2A Tudor: -19%; Sfp PPTase inh: -6%; HP1b chromo inh: 26%; G9a block: 50µM*

What do the screens show for `CCN(CC)S(=O)(=O)c1ccc(C(=O)NCc2ccc3[nH]c4c(c3c2)CCCC4)cc1`?
JMJD2A Tudor: -28%; BAZ2B block: inconclusive; Sfp PPTase inh: 5%; HP1b chromo inh: -3%; G9a block: inconclusive

How did COc1ccccc1NC1=C(Cl)C(=O)N(c2ccccc2)C1=O do in these assays?
JMJD2A Tudor: inconclusive; BAZ2B block: inconclusive; Sfp PPTase inh: -2%; HP1b chromo inh: -28%; G9a block: 45µM*

How did COc1ccc(NC(=O)c2ccc(CN3CCN(c4ccccc4)CC3)cc2)cc1OC do in these assays?
JMJD2A Tudor: -20%; BAZ2B block: -2%; Sfp PPTase inh: -8%; HP1b chromo inh: 13%; G9a block: -29%[59 µM]

What do the screens show for `Cc1cc2c(cc3c(SCC(=O)Nc4cccc(Cl)c4C)nnc(C)n32)o1`?
JMJD2A Tudor: -19%; BAZ2B block: -17%; HP1b chromo inh: 26%; G9a block: inconclusive

How did CCc1nnc(N/N=C/c2c(F)cccc2Cl)n1N do in these assays?
JMJD2A Tudor: 7%; BAZ2B block: -5%; Sfp PPTase inh: -25%; HP1b chromo inh: 45%; G9a block: 45µM*

How did NC1=C(Cl)C(=O)c2ccccc2C1=O do in these assays?
JMJD2A Tudor: 89µM*; HP1b chromo inh: -19%

Results for O=[N+]([O-])c1ccccc1CSc1ccccn1 ?
JMJD2A Tudor: -15%; BAZ2B block: -2%; Sfp PPTase inh: -2%; HP1b chromo inh: -13%; G9a block: 50µM*

What do the screens show for `CC(C)=C1C2CCC1C1C(=O)N(c3ccc4c(c3)OCO4)C(=O)C21` (centres undefined)?
JMJD2A Tudor: -2%; BAZ2B block: 0%; Sfp PPTase inh: 4%; HP1b chromo inh: 27%; G9a block: -7%[59 µM]

What do the screens show for `CC1CC(=O)Nc2ccccc2N1S(=O)(=O)c1ccccc1` (centres undefined)?
JMJD2A Tudor: 18µM*; BAZ2B block: 37%; Sfp PPTase inh: -17%; HP1b chromo inh: -3%; G9a block: -23%[59 µM]

How did O=C(NCCCN1CCN(c2cccc(Cl)c2)CC1)c1cccc(N2CCCC2=O)c1 do in these assays?
JMJD2A Tudor: -20%; BAZ2B block: 7%; Sfp PPTase inh: 8%; HP1b chromo inh: 12%; G9a block: 23%[59 µM]

Results for Cc1ccc([N+](=O)[O-])c(OCCn2cnc3ccccc32)c1 ?
JMJD2A Tudor: -21%; BAZ2B block: -9%; Sfp PPTase inh: 12%; HP1b chromo inh: 30%; G9a block: 8%[59 µM]
